# An excerpt weighted towards active compounds, which were near 4.1% of everything screened.
# DAX1 inh-1: blocks DAX1 repression of SF-1 activated StAR promoter; HEK293T StAR-luciferase reporter, SF-1/DAX-1 repression relief; inhibition, % at 6.8 µM; 370,000 tested, 1.1% active; AID 652010;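 active = inhibition above the mean over all tested compounds plus 3 SD, cut at about 3.6% in these data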;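 note: 0% = DAX-1 cells with DMSO and 100% = cells lacking DAX-1 with DMSO; higher inhibition means more luminescence from relief of DAX-1 repression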
# DAX1 inh-2: inhibits human nuclear receptor DAX1 | HEK293 Gal4-DAX1 luciferase reporter, luminescence | inhibition, % at 6.75 µM | 340,000 tested, 0.99% active | AID 504766;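 active = inhibition above the mean over all tested compounds plus 3 SD, cut at about 4.2% in these data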;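 note: 0% = DAX1-transfected cells with DMSO and 100% = empty-vector control cells with DMSO; inhibition shows as a rise in luminescence from relieved DAX1 repression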
# Target sequence (P51843 207-470 limits assumed): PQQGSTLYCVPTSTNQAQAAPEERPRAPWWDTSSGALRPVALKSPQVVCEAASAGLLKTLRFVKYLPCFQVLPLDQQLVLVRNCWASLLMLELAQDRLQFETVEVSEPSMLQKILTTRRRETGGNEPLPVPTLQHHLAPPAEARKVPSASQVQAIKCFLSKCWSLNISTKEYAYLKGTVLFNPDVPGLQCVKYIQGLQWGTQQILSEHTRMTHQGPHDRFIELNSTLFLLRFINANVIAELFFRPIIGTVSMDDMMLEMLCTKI
# hcDAF12 agonist: activators of H. contortus DAF-12 nuclear receptor | HEK293 hcDAF-12 lit1-tk-luc reporter, luminescence; 0% DMSO, 100% Δ7-dafachronic acid | activation, % at 6.8 µM | 370,000 tested, 1.4% active | AID 652067;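 active = activation above the mean of all tested compounds plus 3 SD, cut at about 5.5% in these data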;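 note: 100% = response to 3 µM Δ7-dafachronic acid high control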
# ssDAF12 agonist: activators of S. stercoralis DAF-12 nuclear receptor; activation, % at 6.8 µM; 370,000 tested, 1% active; HEK293 ssDAF-12/GRIP1 lit1-tk-luc reporter, luminescence; % of 3 µM dafachronic acid response;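 active = activation above the mean over all tested compounds plus 3 SD, cut at about 0.9% in these data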;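 note: 0% = DMSO-only wells and 100% = 3 µM delta7-dafachronic acid wells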
# hgDAF-12 ag: hgDAF-12 agonism, primary luciferase screen; 370,000 tested, 1.8% active; activation, % at 6.8 µM; HEK293 GAL4-hgDAF12 UAS-luciferase reporter, agonist luminescence; normalized to butyrate control;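 active = activation above a cutoff set at the mean of all screened compounds plus 3 SD, cut at about 10% in these data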;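 note: 0% = DMSO wells and 100% = sodium butyrate wells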
# * hit, by the source's call; . = no result given; ! = a repeat was not active.
SMILES,DAX1 inh-1,DAX1 inh-2,hcDAF12 agonist,ssDAF12 agonist,hgDAF-12 ag
NCCNc1ccc([N+](=O)[O-])c2cccnc12,0.6,6.0*,2.2,-1.7,5.9
COC(=O)C1=Nc2ccccc2/C1=C\c1c(O)n(-c2cc(OC)ccc2OC)c(=O)[nH]c1=O,0.2,-0.2,5.8*,-0.7,3.2
COc1ccc(-c2cc(=NCCCCCC(=O)O)c3cc(C)ccc3o2)cc1,2.4,0.7,2.5,-0.8,10.6*!
COCCCN=Cc1c(O)[nH]c(=S)[nH]c1=O,1.1,7.0*,-1.8,-1.4,1.8
COc1cc2c3cc1Oc1cc(ccc1O)C[C@@H]1c4c(cc(OC)c(O)c4Oc4ccc(cc4)C[C@H]3N(C)CC2)CCN1C,4.5*,1.0,1.8,-0.4,-3.4
Cc1sc2ncnc(N3CCC(C(=O)Nc4ccc(C#N)c(Cl)c4)CC3)c2c1C,0.0,-0.6,-2.1,-1.1,-2.4
CC(=O)Nc1ccc(C2CN(C)CC2C(=O)c2ccc(Cl)cc2)cc1 (centres undefined),4.2*,-0.1,-0.2,-0.9,0.8
CNC(=O)c1cccn(Cc2ccc(C(F)(F)F)cc2)c1=O,-0.7,1.0,0.1,2.4*,-3.6
CN1CC(C(=O)c2ccc(Cl)cc2)C(c2ccc(N(C)C)cc2)C1 (centres undefined),1.0,4.2*,0.8,0.0,0.4
O=C(CCn1nc(-c2ccc(Cl)cc2)ccc1=O)N1CCC2(CC1)OCCO2,-0.4,1.3,-0.6,-1.9,1.1
COc1cc(C2c3cc4c(cc3CC3COC(=O)C32)OCO4)cc(OC)c1O (centres undefined),4.2*,-1.4,-0.6,-0.9,-4.0
CC1=Nc2ccccc2/C1=C/c1c(O)n(C)c(=O)[nH]c1=O,0.5,3.2,6.4*,0.6,1.5
c1ccc2nc(N3CCNCC3)ccc2c1,-0.6,1.4,-0.3,-1.0,1.4
CCOC(=O)CC(SP1(=S)OCC2(CC=CCC2)CO1)C(=O)OCC (centres undefined),3.9*,-0.3,0.7,-1.0,-3.4
O=C(Cn1nc(-c2ccc(Cl)cc2)ccc1=O)N1CCC2(CC1)OCCO2,0.3,4.4*,-1.0,0.3,-3.2
CCN1CCN(c2ncnc3ccc(Br)cc23)CC1,-0.4,4.4*,-1.1,-0.9,5.1
COC(=O)C1=C(c2ccc(OC(F)(F)F)cc2)C[C@@H]2CC[C@H]1N2C(=O)N1CCc2cc(OC)c(OC)cc2C1,-1.2,.,-2.6,-1.3,-2.8
O=C(N/N=C/c1c(O)n(CCc2ccccc2)c(=O)[nH]c1=O)c1ccccc1,-0.1,.,-0.7,-1.1,2.1
C=Cn1ccnc1P(=S)(c1ccccc1)c1nccn1C=C,-0.3,0.1,-0.2,-0.6,-4.3
CCCCn1c(O)c(C(=O)/C=C/c2c[nH]c3ccccc23)c(=O)[nH]c1=O,0.3,0.9,6.0*,-0.9,-1.7
CC12CC[C@H]3[C@@H](CCC4(O)C[C@H](O)CCC34/C=N/NC(=O)c3ccccc3F)C1(O)CCC2C1=CC(=O)OC1 (some centres undefined),-0.3,1.1,3.9,-0.6,6.5
COc1cccc2c1C(=O)c1c(O)c3c(c(O)c1C2=O)CC(O)(C(C)=NO)CC3OC1CC(N)C(O)C(C)O1 (centres undefined),-2.8,-2.8,4.8,1.9*,3.2
N/C(=N\N=C\c1ccc(O)cc1O)N[N+](=O)[O-],0.2,-0.8,-0.5,-0.7,0.2
C=Cn1ccnc1P(=S)(c1ccc(Cl)cc1)c1nccn1C=C,-0.4,5.2*,0.1,0.5,0.4
CN1C(=O)NC(=O)[C@]2(Cc3ccccc3N3CCN(c4ccccc4)CC32)C1=O (some centres undefined),2.0,2.1,4.4,-0.2,8.0
SMILES,DAX1 inh-1,DAX1 inh-2,hcDAF12 agonist,ssDAF12 agonist,hgDAF-12 ag
COc1ccc(-c2nn(Cc3ccccc3)cc2C(=O)NC2CC2)cc1OC,-0.9,0.1,-1.3,-1.2,-1.2
Cc1ccccc1-n1c(O)c(/C=C2/C(c3ccccc3)=Nc3ccccc32)c(=O)[nH]c1=O,-2.0,-0.8,0.6,-1.4,-0.2
c1ccc(CN2CCc3nc4ccccc4cc3C2)cc1,0.1,2.0,0.9,-0.7,12.5*
N#CCCn1cc(C(=O)NCc2ccccc2)c(-c2ccccc2)n1,-0.7,-1.1,-1.7,-1.7,-0.2
COc1ccc(Br)cc1CNCCc1ccc2c(c1)OCO2,-0.4,1.9,-1.1,-1.8,0.4
N#Cc1ccc2nc(-c3ccc(CN4CCC(n5nnc6ccccc65)CC4)cc3)c(-c3ccccc3)nc2c1,-3.4,.,-3.1,-1.9,4.2

# Screening results as filed in PubChem BioAssay.
